Measurements: PubChem BioAssay (NCI)
Compounds without any hit were thinned out: in the full panel of roughly 83,000, 20% have a hit.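 Values shown are percent growth following 48 h exposure of cells in 96-well plates to a single concentration of compound; below 10 was considered active.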

Legend:
Test in all cases: NCI-60 one-dose screen, 48 h (100 = growth as untreated, 0 = no growth, -100 = all killed)
Conditions in all cases: 10 µM
NCI-H23 lung = system: NCI-H23 lung
NCI-H226 lung = system: NCI-H226 lung
NCI-H322M lung = system: NCI-H322M lung
HOP-62 NSCLC = system: HOP-62 NSCLC
HOP-92 NSCLC = system: HOP-92 NSCLC
NCI-H522 lung = system: NCI-H522 lung
A549/ATCC NSCLC = system: A549/ATCC NSCLC
786-0 renal = system: 786-0 renal
COLO 205 colon = system: COLO 205 colon
DU-145 prostate = system: DU-145 prostate
K-562 leukemia = system: K-562 leukemia
MALME-3M melanoma = system: MALME-3M melanoma
MDA-MB-231 breast = system: MDA-MB-231 breast
RXF 393 renal = system: RXF 393 renal
SF-268 CNS = system: SF-268 CNS
SF-295 CNS = system: SF-295 CNS
SF-539 CNS = system: SF-539 CNS
UACC-257 melanoma = system: UACC-257 melanoma
M14 melanoma = system: M14 melanoma
NCI-H460 lung = system: NCI-H460 lung

Measured: growth

COc1ccc(C2(O)CCCCC2)cc1
inactive: NCI-H23 lung 97.9% | NCI-H226 lung 92.1% | NCI-H322M lung 105% | HOP-62 NSCLC 102% | HOP-92 NSCLC 73.2% | NCI-H522 lung 99.7% | A549/ATCC NSCLC 101% | 786-0 renal 98.5% | COLO 205 colon 112% | DU-145 prostate 112% | K-562 leukemia 111% | MALME-3M melanoma 105% | MDA-MB-231 breast 97% | RXF 393 renal 103% | SF-268 CNS 105% | SF-295 CNS 105% | SF-539 CNS 109% | UACC-257 melanoma 99.1% | M14 melanoma 101%

N#CSc1cc(S(N)(=O)=O)ccc1N
inactive: NCI-H23 lung 104% | NCI-H226 lung 108% | NCI-H322M lung 114% | HOP-62 NSCLC 104% | NCI-H460 lung 114% | A549/ATCC NSCLC 102% | COLO 205 colon 113% | DU-145 prostate 115% | K-562 leukemia 113% | MALME-3M melanoma 110% | MDA-MB-231 breast 108% | RXF 393 renal 119% | SF-268 CNS 108% | SF-295 CNS 120% | SF-539 CNS 102% | UACC-257 melanoma 107%

O=C1OC(=O)C2C1C1(Cl)C(Cl)=C(Cl)C2(Cl)C2C(=O)OC(=O)C21 (configuration not stated)
inactive: NCI-H23 lung 101% | NCI-H226 lung 97.5% | NCI-H322M lung 107% | HOP-62 NSCLC 104% | NCI-H460 lung 107% | 786-0 renal 102% | COLO 205 colon 93.9% | DU-145 prostate 116% | K-562 leukemia 105% | MALME-3M melanoma 98.2% | MDA-MB-231 breast 122% | RXF 393 renal 100% | SF-268 CNS 105% | SF-295 CNS 105% | SF-539 CNS 98.8% | M14 melanoma 101%

OC1OC(COC(c2ccccc2)(c2ccccc2)c2ccccc2)C(O)C(O)C1O (configuration not stated)
inactive: NCI-H23 lung 98.1% | NCI-H226 lung 90.1% | NCI-H322M lung 92.1% | HOP-62 NSCLC 107% | NCI-H460 lung 101% | 786-0 renal 102% | COLO 205 colon 117% | DU-145 prostate 107% | K-562 leukemia 95.4% | MALME-3M melanoma 90.6% | MDA-MB-231 breast 91.9% | RXF 393 renal 95.8% | SF-268 CNS 97.7% | SF-295 CNS 96.8% | SF-539 CNS 102% | M14 melanoma 105%

CCC(C)(C)C1CCC(O)CC1 (configuration not stated)
inactive: NCI-H23 lung 91% | NCI-H226 lung 103% | NCI-H322M lung 103% | HOP-62 NSCLC 90.5% | NCI-H460 lung 103% | A549/ATCC NSCLC 106% | DU-145 prostate 107% | K-562 leukemia 110% | MALME-3M melanoma 96.4% | MDA-MB-231 breast 94.9% | RXF 393 renal 109% | SF-268 CNS 101% | SF-295 CNS 114% | SF-539 CNS 104% | UACC-257 melanoma 99.8%

CC(C)=CC(=O)OC(=O)C=C(C)C
inactive: NCI-H23 lung 117% | NCI-H226 lung 93.5% | NCI-H322M lung 104% | HOP-62 NSCLC 103% | NCI-H460 lung 106% | 786-0 renal 106% | COLO 205 colon 113% | DU-145 prostate 101% | K-562 leukemia 99.1% | MALME-3M melanoma 101% | MDA-MB-231 breast 99.6% | RXF 393 renal 102% | SF-268 CNS 103% | SF-295 CNS 111% | SF-539 CNS 105% | M14 melanoma 107%

COc1ccc(C(=O)C(Br)C(Br)C(=O)O)cc1 (configuration not stated)
inactive: NCI-H23 lung 99.1% | NCI-H226 lung 102% | NCI-H322M lung 94.1% | HOP-62 NSCLC 108% | NCI-H460 lung 104% | 786-0 renal 100% | COLO 205 colon 110% | DU-145 prostate 111% | K-562 leukemia 109% | MALME-3M melanoma 109% | MDA-MB-231 breast 111% | RXF 393 renal 106% | SF-268 CNS 108% | SF-295 CNS 108% | SF-539 CNS 99.5% | M14 melanoma 89.2%

CCOc1ccc(/C=N/N=C(N)N)cc1OCC
inactive: NCI-H23 lung 92% | NCI-H226 lung 93.3% | NCI-H322M lung 110% | HOP-62 NSCLC 106% | HOP-92 NSCLC 99.4% | NCI-H522 lung 99.2% | A549/ATCC NSCLC 95.7% | 786-0 renal 100% | COLO 205 colon 107% | DU-145 prostate 117% | K-562 leukemia 98.7% | MALME-3M melanoma 113% | MDA-MB-231 breast 108% | RXF 393 renal 111% | SF-268 CNS 96.2% | SF-295 CNS 95.9% | SF-539 CNS 99.8% | UACC-257 melanoma 89.7% | M14 melanoma 99.3%

CN(C)c1ccc(S(=O)(=O)O)cc1
inactive: NCI-H23 lung 103% | NCI-H226 lung 96.6% | NCI-H322M lung 116% | HOP-62 NSCLC 91.1% | HOP-92 NSCLC 85.8% | NCI-H522 lung 101% | A549/ATCC NSCLC 105% | 786-0 renal 110% | COLO 205 colon 102% | DU-145 prostate 110% | K-562 leukemia 104% | MALME-3M melanoma 103% | MDA-MB-231 breast 105% | RXF 393 renal 103% | SF-268 CNS 91.9% | SF-295 CNS 107% | SF-539 CNS 91.2% | UACC-257 melanoma 107%

CCO/C=C1\SC(=S)N(c2cccc(C)c2)C1=O
inactive: NCI-H23 lung 108% | NCI-H226 lung 93.4% | NCI-H322M lung 92% | HOP-62 NSCLC 88.9% | NCI-H460 lung 102% | 786-0 renal 106% | COLO 205 colon 108% | DU-145 prostate 111% | K-562 leukemia 99.5% | MALME-3M melanoma 98.4% | MDA-MB-231 breast 117% | RXF 393 renal 105% | SF-268 CNS 101% | SF-295 CNS 97% | SF-539 CNS 97.8% | M14 melanoma 119%
